# Inconclusive results are not listed. Calls of active or inactive are those of the source. Calls follow the shape of the dose curve; as a rule, active = well fitted inhibition curve with a large enough effect; inconclusive = small, poorly fitted or top-dose-only effect; inactive = no such curve, though single readings can be large or run the other way.
# Tested on: Zika virus NS2B-NS3 protease (unlinked)
# Test: Optimization of GU AMC qHTS for Zika virus inhibitors: Unlinked NS2B-NS3 protease assay (AID 1347151); also: nearly all actives have a fitted effect of over 80% in size;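 as to activity change, negative = inhibition: 0% = no-inhibitor control and -100% = no-enzyme control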
# Conditions: recombinant ZIKV NS2B-NS3 protease, fluorogenic AMC substrate; series mostly up to 52.5 µM; activity change, negative = inhibition: at the top concentration
# How it was run: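 Noncovalent NS2B hydrophilic domain–NS3 protease complex (25 nM final) in 10 mM Tris-HCl pH 8.0, 0.01% Tween 20; AMC substrate, room temperature 15 min (~20% conversion); fluorescence change normalized, 4-parameter Hill fit.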
# Potency is read from the fitted curve at half-maximal effect.
Structure (SMILES),"activity change, negative = inhibition",Potency
c1ccc2c(c1)CCC[C@H]2Nc1nc2ccccc2[nH]1,-8.23% (inactive),
C[C@H](O)C(=O)C1=Nc2c(nc(N)[nH]c2=O)NC1,,23.8 µM (active)
c1ccc(CN2CCC3(CCCc4ccccc43)CC2)cc1,-12.8% (inactive),
C[C@H]1CC2C3CCC4=CC(=O)C=C[C@]4(C)[C@@]3(Cl)[C@@H](O)C[C@]2(C)[C@@]1(O)C(=O)CO (stereo partly drawn),2.24% (inactive),
OC1(c2ccc(Cl)cc2)CCN(Cc2c[nH]c3ccccc23)CC1,14.3% (inactive),
NC(Cc1cccc(-c2ccccc2CP(=O)(O)O)c1)C(=O)O (stereo not drawn),0.114% (inactive),
CN1Cc2sccc2C(c2ccc(O)c(O)c2)C1 (stereo not drawn),2.96% (inactive),
CC(O)C(O)[C@H]1CNc2nc(N)[nH]c(=O)c2N1 (stereo partly drawn),,26.7 µM (active)
Cn1c(=O)c2[nH]c(-c3ccc(S(=O)(=O)O)cc3)nc2n(C)c1=O,4080% (inactive),
C[C@@]1(C2CCCC2)Cc2cc(OCC(=O)O)c(Cl)c(Cl)c2C1=O,-5.33% (inactive),
CC(=O)/C(C)=N/O,10.9% (inactive),
CN1CCCC1CCOC(C)(c1ccccc1)c1ccc(Cl)cc1 (stereo not drawn),26.9% (inactive),
CC(C)Cn1c(=O)n(C)c(=O)c2[nH]cnc21,5.89% (inactive),

# — PubChem BioAssay (NCATS)
